Most compounds without a hit are left out; they make up all but 0.4% or so of the library.
EPAC1 agonist: activates human EPAC1 exchange factor; O95398; EPAC1 agonist qHTS, biochemical assay; response scale: 100% = response to 6.5 mM cAMP; Potency, µM (highest dose often 154 µM), for inactives: at the top dose activation, usual class: activators; actives 0.073% (n = 360,000); AID 720707; further: nearly all actives have a fitted effect of over 60% in size
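Nucleotide exchange by EPAC1 (100 nM) on Rap1B–BODIPY-GDP (250 nM) in the presence of 50 uM GDP is tracked fluorescently at 480/540 nm over 30 min. Signals are normalized to a 6.5 mM cAMP control.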
EPAC2 antag: EPAC2 (human) antagonism | Q8WZA2 | EPAC2 GEF exchange of Rap1B-BODIPY-GDP, fluorescence | Potency, µM (doses to about 114 µM), for the others: at the top dose activity, negative = inhibition, most hits filed as inhibitors | actives 0.18% (n = 360,000) | AID 720708; further: on the % scale 0 is the no-effect control and ±100 the full control effect; nearly all actives have a fitted effect of over 45% in size
RGS4 inhibitor: blocks human RGS4-accelerated GTP hydrolysis. Transcreener GDP fluorescence polarization, RGS4-accelerated GTP hydrolysis. Potency, µM (titrated, usually from 114 µM), without a hit: top-dose activity change, negative = inhibition, usual class: inhibitors. actives 0.039% (n = 390,000). AID 504845; further: on the % scale 0 is the no-effect control and ±100 the full control effect; nearly all actives have a fitted effect of over 75% in size
Target sequence (P49798 whole entry, looked up): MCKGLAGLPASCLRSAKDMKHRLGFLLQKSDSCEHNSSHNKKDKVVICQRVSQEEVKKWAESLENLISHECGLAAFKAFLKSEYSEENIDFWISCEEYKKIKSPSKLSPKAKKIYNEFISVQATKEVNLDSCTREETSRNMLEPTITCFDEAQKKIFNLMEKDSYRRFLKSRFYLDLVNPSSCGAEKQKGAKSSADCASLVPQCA
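MLSMR compounds (23 nl, pin-transferred) preincubated 10 min at room temperature with a 500nM (2x) first reagent, then RGS4 at 900nM (2x) plus Transcreener GDP mix added; fluorescence polarization (620/688 nm) read before and after 90 min at 30 °C.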
EPAC2 agonist: activates human EPAC2 exchange factor; Potency, µM (doses to about 154 µM), for the others: at the top dose activation, hits mostly activators; EPAC2 activation, biochemical qHTS; response scale: 100% = 6.5 mM cAMP response; Q8WZA2; actives 0.079% (n = 360,000); further: nearly all actives have a fitted effect of over 50% in size
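Each well held 100 nM EPAC2, 250 nM RAP1B-BODIPY-GDP and 50 uM GDP. Fluorescence, read at 5-min intervals to 30 min, was referenced to a 6.5 mM cAMP positive control.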
ERG Ets-DNA blk: blocks human ERG Ets domain binding to DNA | fluorescence polarization, His-ERG Ets domain / labelled DNA | actives 0.028% (n = 370,000) | AID 624246 | Potency, µM (series often up to 76.9 µM), for inactives: at the top dose FP activity, negative = inhibition, actives largely listed as inhibitors; active means well fitted inhibition curve with a large enough effect in the polarisation, with a control signal flat; inconclusive means small, poorly fitted or top-dose-only effect, or effect the other way, or a change in a side signal; inactive means no such curve, though single readings can be large or run the other way; the % refers to the polarisation;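 further: polarization taken with two DNA probes labelled with fluorescein and Texas red; % of control where 0% means no effect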
Target sequence (P11308 whole entry, looked up, the tested form may be a part): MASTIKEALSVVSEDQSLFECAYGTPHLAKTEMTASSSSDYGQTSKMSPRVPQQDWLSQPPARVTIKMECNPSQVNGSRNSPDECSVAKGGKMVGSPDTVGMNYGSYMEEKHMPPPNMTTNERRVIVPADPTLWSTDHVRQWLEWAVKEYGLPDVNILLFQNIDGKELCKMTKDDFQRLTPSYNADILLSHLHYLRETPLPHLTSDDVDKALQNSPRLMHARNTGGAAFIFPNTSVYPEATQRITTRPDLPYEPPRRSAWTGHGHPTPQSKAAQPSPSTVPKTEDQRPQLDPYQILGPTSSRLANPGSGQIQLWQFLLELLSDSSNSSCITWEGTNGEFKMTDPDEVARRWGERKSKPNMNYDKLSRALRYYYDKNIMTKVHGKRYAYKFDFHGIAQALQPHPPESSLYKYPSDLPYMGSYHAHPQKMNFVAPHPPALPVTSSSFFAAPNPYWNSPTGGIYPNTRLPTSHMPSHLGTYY
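His-tagged ERG Ets domain (1 uM in the protein solution; 300mM KCl, 50mM Tris-HCl, 1mM EDTA, 1mM DTT, pH 7.5) received compound, then a probe mix of 5 nM fluorescein-DNA and 100nM Texas-615-DNA. Fluorescence polarization was read for both dyes.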
EPAC1 antagonist: antagonists of human EPAC1 | EPAC1 GEF assay, Rap1b-BODIPY-GDP exchange fluorescence | Potency, µM (doses to about 115 µM), inactives show top-dose activity change, negative = inhibition, most hits filed as inhibitors | actives 0.14% (n = 360,000) | AID 720709;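 further: plate controls were vehicle for no effect and positive control for full effect; nearly all actives have a fitted effect of over 50% in size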
Numbers without * were called inactive; i = inactive; u = inconclusive; x = no result shown; + = active, no number; ! = not confirmed by another sample; [ ] = another dose, or the depositor's remark. Unless noted, the call rests on the fitted dose curve; in most records, active means well fitted curve in the direction sought with a large enough effect; inconclusive means small, poorly fitted or top-dose-only effect, or another doubt; inactive means no such curve, though single readings can be large; an effect the other way counts as inactive or inconclusive. Potency means the concentration at half of the fitted maximal effect.

SMILES	EPAC1 agonist	EPAC2 antag	RGS4 inhibitor	EPAC2 agonist	ERG Ets-DNA blk	EPAC1 antagonist
COc1ccc(C=NNc2ccc(S(=O)(=O)Nc3ccccc3C(=O)O)cc2[N+](=O)[O-])c(OC)c1	3%	-5%	u	1%	10%	50µM*
COc1cc2nc(NCc3ccccc3Cl)n3nc(-c4cccnc4)nc3c2cc1OC	x	x	21%	x	-5%	x
Cc1ccc(S(=O)(=O)N2[C@@H](c3cccc(Cl)c3)C(C(=O)O)=CC[C@H]2c2ccc(C(C)C)cc2)cc1	-16%	-28%	0%	-9%	-7%	56µM*
CCN1C(=O)/C(=C/c2ccc(OCc3ccc(C(=O)O)cc3)c(Cl)c2)NC1=S	4%	26%	-37%	11%	9%	89µM*
O=C(N[C@@H](Cc1ccccc1)C(=O)N[C@@H](Cc1ccccc1)C(=O)O)OCc1ccccc1	4%	5%	0%	-2%	-4%	-10%
O=c1c(/C=C(\O)c2ccc(F)cc2)nc2ccccc2n1-c1ccccc1	23%	100%	-11%	100µM*	4%	13%
N#C/C(=C/c1cn(Cc2ccc(F)cc2)c2ccccc12)C(=O)Nc1cccc(Cl)c1	x	x	-10%	x	-5%	x
Cn1c(=O)c(/C=C/c2ccc(F)cc2)nc2ccccc21	-16%	8%	-16%	2%	-3%	-3%
Cc1ccccc1CNCc1c(C(=O)O)c(C)n(Cc2ccc(F)cc2Cl)c1C	x	x	-6%	x	2%	x
COc1cc(CNC(C)c2ccccc2)cc(Br)c1OCc1ccccc1 (stereo not given)	6%	-5%	-6%	18%	4%	-13%
Cn1cc([C@]2(O)C(=O)Nc3ccc(Br)cc32)c2ccccc21	-5%	50µM*	x	-2%	x	0%
O=C(Cc1ccccc1)Nc1nc2ccc(Cl)cc2c2nc(-c3ccco3)nn12	x	x	38µM*	x	x	x
CCCC[C@@]1(C2CCCC2)Cc2cc(OCC(=O)O)c(Cl)c(Cl)c2C1=O	-11%	45µM*	-4%[56.9 µM]	-3%	5%	-20%
NC(=O)CSc1nc2c(sc3ccccc32)c(=O)n1CCCC(=O)NCC1CCCO1 (stereo not given)	+	92%	11%	-4%	18%	123%
Cc1cc(O)c(C(=O)/C=C/c2ccccc2O)c(=O)o1	7%	-18%	u	1%	8%	8%
CC[C@H](NC(C)C)[C@H](O)c1ccc(O)c2[nH]c(=O)ccc12	x	x	24µM*!	x	x	x
COc1cc(/C=N/N=C2/C(=O)Nc3ccccc32)ccc1O	-8%	-3%	-26%	-10%	14%	-17%
O=C(CN1C(=O)/C(=C2/SC(=S)N(CCS(=O)(=O)O)C2=O)c2ccccc21)Nc1cccc(C(F)(F)F)c1	0%	56µM*	u	-6%	8%	40µM*
CC(=O)Nc1cc(O)c2nonc2c1O	x	x	-99%	x	x	x
COC(=O)c1cc(Br)c(=O)n(CCc2ccc(F)cc2)c1	17%	28µM*	-10%	0%	-15%	3%
N#C/C(=C\c1coc2ccc(O)cc2c1=O)C(=O)Nc1nc2ccccc2s1	89µM*	110%	u	32µM*	83%	114%
CCCCNc1c2c3c(cccc3n(C)c1=O)C(=O)c1ccccc1-2	60%	201%	-19%	62%	u	206%
O=C(/C=C/c1ccco1)NCC1OCCc2ccccc21 (stereo not given)	-1%	8%	u	-6%	16%	56µM*
NCCCNc1ccc(Br)cn1	x	x	10%	x	x	x
O=C(N/N=C/c1ccc(OC(=O)c2ccccc2Cl)cc1)c1cc(O)cc(O)c1	-4%	-19%	3%	24%	1%	71µM*
SMILES	EPAC1 agonist	EPAC2 antag	RGS4 inhibitor	EPAC2 agonist	ERG Ets-DNA blk	EPAC1 antagonist
Cc1oc2cc(O)ccc2c(=O)c1-c1ccccc1	-3%	-1%	-8%	8%	11%	-25%
Cc1c(C)n(Cc2ccccc2)c2ccc(C(=O)N3CCN(c4ccc(F)cc4)CC3)cc12	x	x	7%	x	-1%	x
CC(=O)Nc1ccc(Nc2c3c4c(cccc4n(C)c2=O)C(=O)c2ccccc2-3)cc1	u	11%	8%	112µM*	-22%	35%
COc1cc(OC)c(NC(=O)N2CCOc3ccc(C)cc32)cc1Cl	x	x	20%	x	-2%	x
COc1cc(CNc2ccc(O)cc2)cc(Br)c1OCc1ccccc1	17%	u	-48%	14%	40µM*	40µM*
CS(=O)(=O)Nc1ccc([N+](=O)[O-])cc1OC1CCCCC1	x	x	8.4µM*!	x	x	x
CC(NC(=O)c1ccc(F)cc1)c1nc2ccccc2[nH]1 (stereo not given)	x	x	13%	x	8%	x
CN1CCN(c2nc(-c3cccs3)cs2)CC1	7%	-5%	-26%	1%	2%	-4%
CC(=O)c1cccc(Nc2nc(-c3ccccc3)nc3ccccc23)c1	-5%	2%	12%	1%	2%	-6%
Oc1ccc(/C=N/NC(=S)Nc2cccnc2)c(O)c1O	7%	-9%	-109%	5%	6%	u
O=C(Nc1cccc(C(F)(F)F)c1)c1ccc2nc(-c3ccco3)c(-c3ccco3)nc2c1	-30%	u	u	-28%	22%	35µM*
COc1ccc(Oc2ncnc3c2oc2ccccc23)cc1	x	x	-9%	x	3%	x
Cc1ccc(S(=O)(=O)N(C)CCCN(C)c2nc(-c3cccs3)nc3ccccc23)cc1	x	x	20%	x	x	x
C#CCOCCOCCOCCNc1nc(N2CCN(C(=O)CCCCCCCCCCNC(=O)Cn3cc(C[C@@H](C)O)nn3)CC2)nc(N2CCN(C(=O)CCCCCCCCCCNC(=O)[C@@H]([C@H](C)CC)n3cc(CCCCCN)nn3)CC2)n1	19%	-28%	u	16%	0%	50µM*
Cc1cn2c(=O)c(S(=O)(=O)Nc3ccc(OC(F)(F)F)cc3)c(C)nc2s1	x	x	24%	x	1%	x
Cn1c(/C(C#N)=C/c2ccc(C(F)(F)F)cc2)nc2ccccc21	x	x	-40%	x	3%	x
O=S(=O)(c1cc(O)ccc1O)c1cccc2c(S(=O)(=O)c3cc(O)ccc3O)cccc12	8%	4%	u	0%	-7%	79µM*
NNc1nc(C(F)(F)F)nc2ccccc12	4%	5%	-10%	1%	4%	2%
COc1ccc(C(CC(=O)N2CCOCC2)c2c(OC)cc(OC)c3c(-c4ccccc4)cc(=O)oc23)cc1 (stereo not given)	-9%	50µM*	-1%	6%	-2%	5%
